According to PubChem BioAssay (NCI):
The panel holds about 79,000 compounds, 15% with a hit somewhere; the sample as a whole holds those more often. Values without a mark were called inactive. Calls of active or inactive are those of the source. No stated cut-off is given here; in the data, active means growth inhibition above about 70%; inactive means the rest.

Experiments:
[1] = NCI Yeast Anticancer Drug Screen. Data for the rad50 strain (AID 155);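 further: 0% = growth of vehicle-only cultures of the same strain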; details: S. cerevisiae rad50 strain growth inhibition, active compounds read high
Procedure, shortened: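 Vehicle-treated cultures provide the reference for the growth inhibition reported for compound-exposed, repair-deficient yeast.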

[2] = NCI Yeast Anticancer Drug Screen. Data for the mec2-1 strain (AID 157); details: S. cerevisiae mec2-1 strain, active compounds read high
Procedure, shortened: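 Test agents were screened against the mec2-1 yeast strain, with defined DNA repair or cell cycle alteration. Growth was scored as inhibition against vehicle-only controls.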

[3] = NCI Yeast Anticancer Drug Screen. Data for the sgs1 mgt1 strain (AID 161);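 further: 0% = growth of cultures given vehicle only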; details: S. cerevisiae sgs1 mgt1 strain, active compounds read high
Procedure, shortened: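 Mutant yeast exposed to compound; growth scored against vehicle-only wells.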

[4] = NCI Yeast Anticancer Drug Screen. Data for the cln2 rad14 strain (AID 165);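 further: 0% = growth equal to vehicle treated cultures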; details: S. cerevisiae cln2 rad14 strain, active compounds read high
Procedure, shortened: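 Growth of compound-exposed yeast (cln2 rad14 genotype) measured and expressed as inhibition relative to vehicle.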

[5] = NCI Yeast Anticancer Drug Screen. Data for the bub3 strain (AID 167); details: S. cerevisiae bub3 mutant strain, active compounds read high
Procedure, shortened: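 Mutant yeast screening strain plus compound; vehicle-treated cultures serve as the 0% inhibition reference.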

[6] = NCI Yeast Anticancer Drug Screen. Data for the mlh1 rad18 strain (AID 175); details: S. cerevisiae mlh1 rad18 strain growth inhibition, active compounds read high
Procedure, shortened: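 In this whole-cell yeast screen, a strain with altered DNA damage repair is challenged with compound, and its growth is measured against matched vehicle-treated controls.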

[7] = at 5.0 µM (retest, dose inferred, filed as 0.5)
[8] = at 50.0 µM (retest, dose inferred, filed as 5.0)

SMILES	growth inhibition [1, 7]	growth inhibition [1, 8]	growth inhibition ([1]; at 50.0 µM)	growth inhibition [2, 7]	growth inhibition [2, 8]	growth inhibition ([2]; at 50.0 µM)	growth inhibition [3, 7]	growth inhibition [3, 8]	growth inhibition ([3]; at 50.0 µM)	growth inhibition [4, 7]	growth inhibition [4, 8]	growth inhibition ([4]; at 50.0 µM)	growth inhibition [5, 7]	growth inhibition [5, 8]	growth inhibition ([5]; at 50.0 µM)	growth inhibition [6, 7]	growth inhibition [6, 8]	growth inhibition ([6]; at 50.0 µM)
C1=CC2C(c3cccc4ccccc34)O[C@H]2O1 (stereo not given in full)	39%	99% (active)	98.8% (active)	11%	99% (active)	98.5% (active)	13%	99% (active)	98.8% (active)	7%	98% (active)	98.8% (active)	3%	99% (active)	98.4% (active)	28%	99% (active)	98.3% (active)
Clc1cccc(C2SCc3nc4ccccc4n32)c1Cl (stereo not given)	-2%	97% (active)	98.6% (active)	-3%	98% (active)	98.4% (active)	2%	98% (active)	97.5% (active)	-17%	97% (active)	97.4% (active)	1%	98% (active)	98.5% (active)	-4%	98% (active)	97.1% (active)
Oc1cc(O)c2c(c1)OC(c1ccc(O)c(O)c1)C(OC1(c3cc(O)c(O)c(O)c3)Oc3cc(O)cc(O)c3C(O)C1O)C2 (stereo not given)	-4%	17%	-3.85%	-5%	-27%	-18.2%	-14%	6%	-15.9%	-31%	4%	-9.25%	8%	-4%	-33.5%	-5%	12%	42.5%
CCOC(=O)C1=C(c2ccccc2)N(C)c2ccccc2S1	4%	55%	75.9% (active)	4%	92% (active)	80.7% (active)	5%	64%	76.2% (active)	-1%	-7%	-0.8%	2%	78% (active)	87% (active)	1%	62%	67.2%
Cn1c(=O)cc[nH]c1=O	-1%	3%	4.85%	0%	-1%	3.9%	0%	2%	5.45%	0%	-1%	-0.75%	1%	-5%	98.8% (active)	-5%	1%	14.2%
CCc1cccc(CC)c1NC(=O)C1=C(C)NC(C)=C(C(=O)Nc2c(CC)cccc2CC)C1c1ccc2c(c1)OCO2	54%	54%	91.9% (active)	45%	45%	92.5% (active)	45%	45%	93.2% (active)	26%	26%	91.3% (active)	39%	39%	89.2% (active)	43%	43%	87.5% (active)
Nc1ncc(C(=O)c2ccccc2)cc1[N+](=O)[O-]	-142%	-110%	-5.7%	-44%	-37%	21.8%	-61%	-45%	-5.95%	-56%	-22%	38.9%	-76%	-58%	-2.9%	-138%	-87%	-0.8%
CCN1C2=NC(=O)N(C)C(=O)C2(Cl)C(C(SC)S(=O)(=O)c2ccc(C)cc2)c2ccccc21 (stereo not given)	22%	22%	88.1% (active)	7%	7%	86.3% (active)	15%	15%	81.7% (active)	18%	18%	90% (active)	1%	1%	89.5% (active)	2%	2%	84.7% (active)
C=CC(C)(CCC=C(C)C)OC(=O)Nc1ccccc1 (stereo not given)	19%	-13%	-7.2%	2%	-25%	-12.7%	-10%	13%	16.1%	-2%	6%	-7.95%	0%	-14%	8.05%	-2%	24%	-4.25%
COc1ccc(C23OCCN2C(=O)c2ccccc23)cc1 (stereo not given)	4%	-3%	97% (active)	-15%	-6%	97.1% (active)	-4%	2%	97.5% (active)	-4%	-2%	92.7% (active)	-31%	-2%	96.3% (active)	-10%	-2%	97.9% (active)
